Here are results for 31 molecules from PubChem BioAssay (EPA / NIEHS).

Inconclusive results are not listed. The source made the active and inactive calls. Rule for the calls: active = hit-call score of the fitted dose curve at least 0.9, where 1 is the maximum; inconclusive = response in the unintended direction; inactive = score below 0.9.

Sequence of Glucocorticoid receptor (Homo sapiens) (P04150 whole entry, looked up): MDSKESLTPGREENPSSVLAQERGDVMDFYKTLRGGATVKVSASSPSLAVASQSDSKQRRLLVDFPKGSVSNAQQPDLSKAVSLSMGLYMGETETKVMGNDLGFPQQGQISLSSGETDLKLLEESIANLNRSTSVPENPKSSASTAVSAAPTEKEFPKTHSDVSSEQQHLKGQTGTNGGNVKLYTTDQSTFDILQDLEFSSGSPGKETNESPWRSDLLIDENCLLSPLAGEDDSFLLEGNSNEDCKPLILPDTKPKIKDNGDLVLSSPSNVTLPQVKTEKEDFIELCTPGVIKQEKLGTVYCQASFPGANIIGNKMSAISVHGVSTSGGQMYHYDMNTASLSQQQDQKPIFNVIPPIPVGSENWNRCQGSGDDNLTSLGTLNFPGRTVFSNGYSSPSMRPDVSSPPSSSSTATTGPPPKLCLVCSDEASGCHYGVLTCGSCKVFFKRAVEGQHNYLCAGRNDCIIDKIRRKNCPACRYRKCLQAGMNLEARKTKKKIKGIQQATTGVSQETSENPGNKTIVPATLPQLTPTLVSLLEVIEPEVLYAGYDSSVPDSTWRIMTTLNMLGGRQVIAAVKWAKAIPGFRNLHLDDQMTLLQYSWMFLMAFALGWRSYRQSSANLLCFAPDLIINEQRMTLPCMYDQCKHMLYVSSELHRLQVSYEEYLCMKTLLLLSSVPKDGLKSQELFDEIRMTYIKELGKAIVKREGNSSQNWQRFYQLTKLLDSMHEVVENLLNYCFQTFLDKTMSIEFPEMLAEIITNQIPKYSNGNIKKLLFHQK
Sequence of Nuclear receptor subfamily 1 group I member 2 (Homo sapiens) (O75469 whole entry, looked up): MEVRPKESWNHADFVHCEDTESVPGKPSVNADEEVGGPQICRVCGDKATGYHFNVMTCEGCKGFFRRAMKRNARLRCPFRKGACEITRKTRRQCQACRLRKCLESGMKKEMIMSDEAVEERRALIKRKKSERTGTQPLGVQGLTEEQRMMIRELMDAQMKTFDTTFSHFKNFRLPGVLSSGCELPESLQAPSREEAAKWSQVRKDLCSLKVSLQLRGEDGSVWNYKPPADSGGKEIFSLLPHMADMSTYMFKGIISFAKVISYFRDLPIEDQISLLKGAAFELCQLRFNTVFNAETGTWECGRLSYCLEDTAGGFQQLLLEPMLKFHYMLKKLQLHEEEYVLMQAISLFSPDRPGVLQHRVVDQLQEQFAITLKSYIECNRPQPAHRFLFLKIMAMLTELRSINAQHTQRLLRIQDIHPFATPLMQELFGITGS
Sequence of Peroxisome proliferator-activated receptor gamma (Homo sapiens) (P37231 whole entry, looked up): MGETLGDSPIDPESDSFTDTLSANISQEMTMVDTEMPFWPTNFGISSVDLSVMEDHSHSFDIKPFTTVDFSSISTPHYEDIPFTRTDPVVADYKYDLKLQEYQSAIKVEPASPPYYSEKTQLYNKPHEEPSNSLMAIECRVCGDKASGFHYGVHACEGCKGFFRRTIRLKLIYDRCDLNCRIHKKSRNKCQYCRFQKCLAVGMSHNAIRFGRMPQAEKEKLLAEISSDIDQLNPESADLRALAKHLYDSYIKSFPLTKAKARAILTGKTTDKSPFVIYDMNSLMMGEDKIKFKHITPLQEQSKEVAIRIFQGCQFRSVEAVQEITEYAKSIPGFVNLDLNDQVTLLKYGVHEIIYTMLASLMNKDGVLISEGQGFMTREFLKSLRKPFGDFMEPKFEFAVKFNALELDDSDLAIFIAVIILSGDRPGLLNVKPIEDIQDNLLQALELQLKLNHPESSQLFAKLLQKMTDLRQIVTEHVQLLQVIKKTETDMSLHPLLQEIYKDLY

For one assay, the target named is Glucocorticoid receptor (Homo sapiens) (UniProt P04150). The assay is described as follows: NVS_NR_hGR: NovaScreen (NVS) Nuclear Receptor Binding Assay for human Glucocorticoid Receptor (GR) (AID 2283363).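 For AC50: activity is loss of specific radioligand binding signal relative to DMSO.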 In a few lines:
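Cell-free radioligand binding with extracted receptor protein, read by filter-based scintillation counting 16 hours after dosing. Loss of specific signal versus DMSO baseline was scored. Primary screen ran in duplicate at 25 uM; actives were followed up in concentration series.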
The term AC50 denotes the midpoint of the concentration-response curve, whichever way the signal moves. `CCC(C)(C)C(=O)O[C@H]1C[C@@H](C)C=C2C=C[C@H](C)[C@H](CC[C@@H]3C[C@@H](O)CC(=O)O3)[C@H]21`: the AC50 is 14.5 µM (active).

Consider `O=C(OC[C@H]1O[C@@H](OC(=O)c2cc(O)c(O)c(OC(=O)c3cc(O)c(O)c(O)c3)c2)[C@H](OC(=O)c2cc(O)c(O)c(OC(=O)c3cc(O)c(O)c(O)c3)c2)[C@@H](OC(=O)c2cc(O)c(O)c(OC(=O)c3cc(O)c(O)c(O)c3)c2)[C@@H]1OC(=O)c1cc(O)c(O)c(OC(=O)c2cc(O)c(O)c(O)c2)c1)c1cc(O)c(O)c(OC(=O)c2cc(O)c(O)c(O)c2)c1`, for which the AC50 was 0.533 µM (active). `COc1ccc2sc(C(=O)Nc3nnn[nH]3)c(OC(C)C)c2c1`: the result was inactive. For the molecule `COc1ccc(-n2nc(C(F)F)cc2-c2ccc(S(C)=O)cc2)cc1` (stereo unspecified), the half-maximal activity concentration (AC50) was 16.7 µM (active).

The target of a further assay is Nuclear receptor subfamily 1 group I member 2 (Homo sapiens) (UniProt O75469). In words: NVS_NR_hPXR: NovaScreen (NVS) Nuclear Receptor Binding Assay for human Pregnane X Receptor (PXR) (AID 2283365).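 Note: a drop in FRET signal versus DMSO baseline means the compound binds.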 In a few lines:
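Human PXR protein, cell-free; compound added, incubated 2 h, TR-FRET read. Signal decrease vs DMSO = binding. Screened 25 uM duplicate, actives re-run as dilution series.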
`NC(=O)NO`: the molecule was classed as inactive. For `C=CCCCCCCCCC(=O)O`, the molecule was called inactive. Turning to `O=C(O)c1cc(N=Nc2ccc(S(=O)(=O)Nc3ccccn3)cc2)ccc1O`, the outcome was inactive. Turning to `CC(=O)OCCC(C)C`, the molecule was classed as inactive. As to `COC(=O)c1ccccc1O`, the call was inactive. `CC1(C)C(=O)N(Br)C(=O)N1Br`: the result was inactive. On the same count and under the same terms, the same measure for `Nc1cccc(N)c1`: “inactive”.

The target in the next assay is guinea pig Sigma Receptor, Non-selective Binding, SIGMAR1 (gene 100135589) (UniProt Q60492). The assay is described as follows: NVS_OR_gSIGMA_NonSelective: NovaScreen (NVS) Nuclear Receptor Binding Assay for guinea pig Sigma Receptor, Non-selective Binding (AID 2283367). In a few lines: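 Guinea pig brain membranes, cell-free radioligand binding; read 1 h after dosing by filter-based scintillation counting. Loss of signal vs DMSO baseline taken as displacement. Primary screen single concentration 25 uM in duplicate; actives retested in concentration series.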
Sequence of guinea pig Sigma Receptor, Non-selective Binding, SIGMAR1 (gene 100135589) (Q60492 whole entry, looked up): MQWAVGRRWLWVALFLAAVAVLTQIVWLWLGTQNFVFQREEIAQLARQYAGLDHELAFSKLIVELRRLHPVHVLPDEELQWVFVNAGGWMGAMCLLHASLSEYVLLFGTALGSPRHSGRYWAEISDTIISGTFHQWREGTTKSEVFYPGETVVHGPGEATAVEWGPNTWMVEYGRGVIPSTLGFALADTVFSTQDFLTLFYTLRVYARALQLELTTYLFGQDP
`CCCN(C1CCN(C(=O)C2CCNCC2)CC1)[C@@H]1CCc2ccc(OC)cc2C1`: the AC50 is 7.69 µM (active). `O=C(O)CCN(C1(C(=O)NO)CCCC1)S(=O)(=O)c1ccc(Oc2ccc(F)cc2)cc1`: the call was inactive.

In the case of `CCN(C(=O)c1cc(C)cc(OC[C@H](C)Nc2ccncc2)c1)C(C)C`, the AC50 was 6.22 µM (active). In the case of `CC(C)CC(C)(O)C#CC(C)(O)CC(C)C` (stereo unspecified), the AC50 is 15 µM (active).

On to `O=c1[nH]c2ccc(S(=O)CCN3CCC(Cc4ccc(F)cc4)CC3)cc2o1` (stereo unspecified), for which the AC50 is 0.339 µM (active). Still for that read-out and setting: the same measure for `O=C(O)CC(O)C(=O)O` (stereo unspecified): 14.8 µM (active); for `Cc1ccc(C)c(O)c1`: 8.63 µM (active).

For a further assay, the target named is human Adenosine Transporter (Adot), SLC29A1 (gene 2030) (UniProt Q99808). In words: NVS_TR_hAdoT: NovaScreen (NVS) Transporter Assay for human Adenosine Transporter (Adot) (AID 2283368). Summed up: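 U937-derived membranes, cell-free radioligand binding, filter scintillation 1 h after dosing. 25 uM duplicate screen; hits (e.g. 30% inhibition) run in concentration-response up to 50 uM; loss of signal versus DMSO.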
Sequence of human Adenosine Transporter (Adot), SLC29A1 (gene 2030) (Q99808 whole entry, looked up): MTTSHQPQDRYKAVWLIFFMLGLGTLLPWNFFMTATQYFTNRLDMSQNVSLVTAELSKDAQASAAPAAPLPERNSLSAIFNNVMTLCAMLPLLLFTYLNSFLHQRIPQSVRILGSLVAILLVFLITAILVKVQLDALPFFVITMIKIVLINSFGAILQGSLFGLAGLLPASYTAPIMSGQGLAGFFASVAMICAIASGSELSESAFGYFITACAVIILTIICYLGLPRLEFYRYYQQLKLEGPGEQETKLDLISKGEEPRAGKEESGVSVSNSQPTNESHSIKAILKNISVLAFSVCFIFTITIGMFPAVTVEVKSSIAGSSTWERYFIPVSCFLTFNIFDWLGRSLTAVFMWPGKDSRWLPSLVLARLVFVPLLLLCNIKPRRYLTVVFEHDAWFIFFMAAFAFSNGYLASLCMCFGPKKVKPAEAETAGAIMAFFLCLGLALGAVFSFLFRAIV
On to `CCC(C)(C)C(=O)O[C@H]1C[C@@H](C)C=C2C=C[C@H](C)[C@H](CC[C@@H]3C[C@@H](O)CC(=O)O3)[C@H]21`, for which the AC50 was 25 µM (active).

`CCCCC(CC)COC(=O)CCCCCCCCC(=O)OCC(CC)CCCC` (stereo unspecified): the concentration at half-maximal activity (AC50) is 39.9 µM (active).

Consider `O=C(OC[C@H]1O[C@@H](OC(=O)c2cc(O)c(O)c(OC(=O)c3cc(O)c(O)c(O)c3)c2)[C@H](OC(=O)c2cc(O)c(O)c(OC(=O)c3cc(O)c(O)c(O)c3)c2)[C@@H](OC(=O)c2cc(O)c(O)c(OC(=O)c3cc(O)c(O)c(O)c3)c2)[C@@H]1OC(=O)c1cc(O)c(O)c(OC(=O)c2cc(O)c(O)c(O)c2)c1)c1cc(O)c(O)c(OC(=O)c2cc(O)c(O)c(O)c2)c1`, for which the AC50 was 3.15 µM (active). `COc1ccc(-n2nc(C(F)F)cc2-c2ccc(S(C)=O)cc2)cc1` (stereo unspecified): the AC50 was 33.2 µM (active).

The target in the next assay is Peroxisome proliferator-activated receptor gamma (Homo sapiens) (UniProt P37231). The assay is described as follows: NVS_NR_hPPARg: NovaScreen (NVS) Nuclear Receptor Binding Assay for human Peroxisome Proliferator-activated Receptor gamma (PPARg) (AID 2283370). Summed up:
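Chemicals were tested first in duplicate at 25 uM, then in concentration series if active. Binding to cell-free PPARg protein was measured by fluorescence polarization after 2 h, with loss of signal scored against DMSO.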
With `CC(C)=CCC/C(C)=C/CO`, the call was inactive. On to `CNCc1ccc(NC(=O)c2c[nH]c3c2C(=O)CCC3)cc1`, for which the AC50 is 5.18 µM (active). Turning to `CCC(C)(C)C(=O)O[C@H]1C[C@@H](C)C=C2C=C[C@H](C)[C@H](CC[C@@H]3C[C@@H](O)CC(=O)O3)[C@H]21`, the molecule was classed as inactive.

Turning to `COc1ccc(/C=C/S(=O)(=O)NC(=O)c2ccc(C)cc2Cl)cc1`, the AC50 is 41.3 µM (active). Consider `C=CC(=C)CCC=C(C)C`, for which the call was inactive. Still for that read-out and setting: the same measure for `CCN(C(=O)c1cc(C)cc(OC[C@H](C)Nc2ccncc2)c1)C(C)C`: “inactive”.

On to `O=C(O)c1cccc(N(Cc2cccnc2)c2ccc(OC(F)F)c(OC(F)F)c2)c1`, for which the AC50 was 25 µM (active). As for `Cc1c(-c2cccnc2)c2ccccc2n1CCCCC(=O)O`, the outcome was inactive.

Consider `CC(C)=CCC/C(C)=C\CO`, for which the call was inactive. As for `O=C(NS(=O)(=O)/C=C/c1ccccc1)c1ccc(F)cc1Cl`, the AC50 was 39.6 µM (active). With `COc1ccc2sc(C(=O)Nc3nnn[nH]3)c(OC(C)C)c2c1`, the AC50 was 5.14 µM (active). Take `CC/C(=C\C(=N/O)C(N)=O)C(C)[N+](=O)[O-]` (stereo unspecified): the outcome was inactive. Take `O=C(O)c1cc(N=Nc2ccc(S(=O)(=O)Nc3ccccn3)cc2)ccc1O`: the molecule was called inactive. Same read-out and setting: the same measure for `CC1(C)C(=O)N(Br)C(=O)N1Br`: “inactive”; for `COc1ccc(-n2nc(C(F)F)cc2-c2ccc(S(C)=O)cc2)cc1` (stereo unspecified): “inactive”.

Take `CC(C)(O)c1coc(S(=O)(=O)NC(=O)Nc2c3c(cc4c2CCC4)CCC3)c1`: the molecule was called inactive. Take `O=c1[nH]c2ccc(S(=O)CCN3CCC(Cc4ccc(F)cc4)CC3)cc2o1` (stereo unspecified): the molecule was classed as inactive. As to `CC(C)c1cccc(C(C)C)c1N1C(=O)c2ccc(O)cc2C1=O`, the AC50 was 16.1 µM (active). On to `COC(=O)c1c(Cl)c(Cl)c(C(=O)OC)c(Cl)c1Cl`, for which the molecule was classed as inactive.
